Laboratory results as given in PubChem BioAssay AID1233 (SRMLSC, 2008).
Entries with a potency or affinity are not part of this list. Activity calls are given as the source filed them.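 Rule for the calls: active = a dose-response curve fit returns a half-maximal inhibitory concentration, extrapolated values included; inactive = the fit returns no such concentration.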

The compounds below were run against HMG-CoA reductase [Enterococcus faecalis] (UniProt Q9FD70) (assay: class II HMG-CoA reductase inhibition potency – biochemical, Enterococcus faecalis, confirmation (AID 1233)). Settings: purified E. faecalis HMGR, NADPH absorbance 340 nm kinetics; series mostly up to 100 µM.

outcome, inactive:
CC(C)(C)[C@H]1C=C(C(=O)N2CCN(Cc3ccc4c(c3)OCO4)CC2)O[C@@H](OCc2ccc(CO)cc2)C1
COc1ccc(-c2[nH]nc3c2C(c2ccsc2)C(C#N)=C(N)O3)cc1 (stereo not drawn)
CCCCCC/C(C)=C1/SC(=S)NC1=O
COc1ccc(CCNc2ccncn2)cc1
CCOC(=O)c1cnn(-c2nc(-c3ccccc3)cs2)c1C(F)(F)F
CCOC(=O)c1c(C)oc2c1c(C=NCCO)c(O)c1ccccc12
N#Cc1c(/N=C/c2ccco2)sc2c1CCCCC2
COc1ccc(CCNC2=CC(=O)N(c3ccc(F)cc3)C2=O)cc1
Cc1cc2cccc(C)c2nc1SCC(=O)NNC(=O)c1ccco1
CC(=O)Nc1ccc(Cc2nc3ccccc3[nH]2)cc1
COc1ccc(-c2nn(-c3ccccc3)cc2/C=N/Nc2cccc(C(=O)O)c2)cc1
COc1ccc(N2CC(C(=O)NCCc3ccc(OC)c(OC)c3)CC2=O)cc1 (stereo not drawn)
COC(=O)c1cc(NC(=O)CSc2nnc(N)s2)ccc1Cl
CN(C)S(=O)(=O)c1ccc(NC(=O)N2CCOCC2)cc1
CCOC(=O)C1(O)CC(C)=NN1C(=O)c1cccc(Br)c1 (stereo not drawn)
Cc1ccc(S(=O)(=O)N2CCCC2C(=O)Nc2nc3ccccc3s2)cc1 (stereo not drawn)
COc1ccc(C(=O)C(C)OC(=O)c2cccc(S(=O)(=O)Nc3cc(Cl)c(OC)cc3OC)c2)cc1 (stereo not drawn)
O=C(COC(=O)CCS(=O)(=O)c1ccc(Cl)cc1)NCCc1ccccc1
COc1ccc(N=CC2=C(O)c3ccccc3C2=O)c(OC)c1
O=C(Nc1ccncc1)c1ccc(C(=O)Nc2ccncc2)cc1
O=C(COC(=O)c1cc([N+](=O)[O-])ccc1NCCO)c1ccc(Cl)cc1
CC(=O)c1ccc(N2CCN(C(=O)Cc3n[nH]c(=O)c4ccccc34)CC2)cc1
COCCN(C(=O)CNC(=O)c1cccs1)C(C(=O)NC1CCCCC1)c1ccco1 (stereo not drawn)
O=C1OC(c2cccs2)=N/C1=C/c1ccc(-c2cccc(C(=O)O)c2)o1
O=C(/C(=C/c1ccc(Cl)cc1)c1nc2ccccc2[nH]1)c1ccccc1
COc1ccc(NC(=O)C2=C(C)NC(=O)NC2c2cccc(OC)c2OC)c(OC)c1 (stereo not drawn)
CC(=O)N1CCN(S(=O)(=O)c2ccc(C)c([N+](=O)[O-])c2)C1C(C)C (stereo not drawn)
CC(=O)c1cccc(NC(=O)Nc2csc3c2CCCC3)c1
C=CCOc1ccc(Br)cc1CNC(C)(C)C
COC(=O)C(C)n1cnc2c(nnn2-c2ccc(OC)cc2)c1=O (stereo not drawn)
CCN(CC)c1ccc(/C=N/NS(=O)(=O)c2cccc([N+](=O)[O-])c2)cc1
Cc1cc(C(=O)N/N=C2\CCCC(=O)C2)c(C)n1-c1ccccc1
CC(C)NC(=O)CSc1nc2ccccc2n1CC(=O)N(C(C)C)C(C)C
CCOc1ccc(S(=O)(=O)N(C)CCO)cc1-c1nc2c(C(C)(C)C)nn(C)c2c(=O)[nH]1
Cc1cc(C(=O)N[C@H](c2ccccc2)[C@@]2(C)C[C@@H]2[C@@H](C)C(=O)Nc2ccc3ccccc3c2)no1
CCN1CCCC1CNCC(O)COc1ccc(C(C)(C)C)cc1C (stereo not drawn)
Cc1nc(NC(=O)COC(=O)CCS(=O)(=O)c2ccccc2Cl)c(Cl)cc1Cl
Cn1c(CO)cnc1SCc1ccc(F)cc1
